Reference: PubChem BioAssay (Tox21)
Records with an inconclusive call do not appear. Activity calls are given as the source filed them. The call rests on the fitted dose curve; in most records, active means well fitted curve in the direction sought with a large enough effect in the repeat runs; inconclusive means weak or mixed curves; inactive means no such curve, though single readings can be large; an effect the other way counts as inactive or inconclusive.

Columns and labels:
[1] = Caspase-3/7 induction in CHO-K1 cells by small molecules, qHTS cell viability counter screen (AID 1346979); further: nearly all actives have a fitted effect of over 35% in size; further: potency means the concentration at half of the fitted maximal effect
Method in brief: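 Wild-type CHO-K1 cells were seeded at 1,500 per well, rested 5hr at 37 C, then exposed to compounds in DMSO. After 16hr, CellTiter-Fluor reagent was added and fluorescence read 1hr later as the viability measure.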

[2] = Caspase-3/7 induction in CHO-K1 cells by small molecules, qHTS assay (AID 1346980); further: nearly all actives have a fitted effect of over 15% in size; further: potency means the concentration at half of the fitted maximal effect
Method in brief: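 Wild-type cells were seeded at 1,500 per well and settled 5 hr at 37 C, 5% CO2, then exposed to DMSO-dissolved compounds for 17 hr. Caspase-Glo 3/7 reagent was added, and luminescence was read after 30min at room temperature.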

[3] = Caspase-3/7 induction in HepG2 cells by small molecules, qHTS cell viability counter screen (AID 1346981); further: nearly all actives have a fitted effect of over 30% in size; further: potency means the concentration at half of the fitted maximal effect; on activity change, negative = cytotoxicity: series mostly up to about 92 µM
Method in brief: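 HepG2, WT, 2,000 cells/well; 5 hr pre-incubation 37 C/5% CO2; compound pin-transferred from DMSO; 16 hr exposure; CellTiter-Fluor, 1 hr; fluorescence read.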

[4] = molecular target: Nuclear receptor subfamily 1 group I member 2 (Homo sapiens) (UniProt O75469); test: Human pregnane X receptor (PXR) small molecule agonists, qHTS assay (AID 1346982); further: nearly all actives have a fitted effect of over 35% in size; further: potency means the concentration at half of the fitted maximal effect
Nuclear receptor subfamily 1 group I member 2 (Homo sapiens), sequence (O75469 whole entry, looked up): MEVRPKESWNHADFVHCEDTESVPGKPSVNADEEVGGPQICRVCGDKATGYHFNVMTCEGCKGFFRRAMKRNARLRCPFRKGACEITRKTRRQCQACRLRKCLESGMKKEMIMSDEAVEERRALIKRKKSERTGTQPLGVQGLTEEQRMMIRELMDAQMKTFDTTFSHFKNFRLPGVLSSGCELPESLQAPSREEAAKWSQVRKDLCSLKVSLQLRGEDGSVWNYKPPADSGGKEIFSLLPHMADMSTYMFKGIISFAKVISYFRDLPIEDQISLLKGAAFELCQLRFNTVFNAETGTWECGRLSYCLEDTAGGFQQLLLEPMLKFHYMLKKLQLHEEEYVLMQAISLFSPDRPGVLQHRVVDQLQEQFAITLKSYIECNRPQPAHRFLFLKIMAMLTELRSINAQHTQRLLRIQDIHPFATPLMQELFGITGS
Method in brief: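 Luciferase signal from ONE-Glo (30 min, room temperature) measured activation of hPXR-driven CYP3A4 reporter expression in PXR-Luc HepG2 cells treated with compounds for 24 hr at 37 C.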

[5] = molecular target: Cytochrome P450 2D6 (Homo sapiens) (UniProt P10635); test: Cytochrome P450 Family 2 Subfamily D Member 6 (CYP2D6) small molecule antagonists: luciferase reporter qHTS assay (AID 1671196); further: nearly all actives have a fitted effect of over 50% in size; further: potency means the concentration at half of the fitted maximal effect; on activity change, negative = inhibition: series mostly up to about 120 µM
Cytochrome P450 2D6 (Homo sapiens), sequence (P10635 whole entry, looked up): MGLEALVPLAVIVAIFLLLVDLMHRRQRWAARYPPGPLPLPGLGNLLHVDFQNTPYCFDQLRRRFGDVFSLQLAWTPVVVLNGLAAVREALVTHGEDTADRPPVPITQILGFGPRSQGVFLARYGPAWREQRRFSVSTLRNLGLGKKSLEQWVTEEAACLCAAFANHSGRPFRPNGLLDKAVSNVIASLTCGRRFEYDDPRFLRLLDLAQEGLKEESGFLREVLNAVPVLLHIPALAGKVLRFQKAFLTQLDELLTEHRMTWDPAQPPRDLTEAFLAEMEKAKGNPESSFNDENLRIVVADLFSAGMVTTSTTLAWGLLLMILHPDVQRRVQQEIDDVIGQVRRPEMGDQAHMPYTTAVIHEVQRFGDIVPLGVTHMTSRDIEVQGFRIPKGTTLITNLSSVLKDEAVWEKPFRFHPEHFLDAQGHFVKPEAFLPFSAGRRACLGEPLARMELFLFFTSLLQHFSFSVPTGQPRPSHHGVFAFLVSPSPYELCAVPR
Method in brief: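 Read-out is luminescence from luciferin formed by CYP2D6 turnover of a proluciferin substrate, recorded as relative luminescence units. Reactions ran 1 h at room temperature after NADPH regeneration solution was added.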

[6] = molecular target: Cytochrome P450 2C19 (Homo sapiens) (UniProt P33261); test: Cytochrome P450 Family 2 Subfamily C Member 19 (CYP2C19) small molecule antagonists: luciferase reporter qHTS assay (AID 1671197); further: nearly all actives have a fitted effect of over 65% in size; further: potency means the concentration at half of the fitted maximal effect; on activity change, negative = inhibition: series mostly up to about 120 µM
Cytochrome P450 2C19 (Homo sapiens), sequence (P33261 whole entry, looked up): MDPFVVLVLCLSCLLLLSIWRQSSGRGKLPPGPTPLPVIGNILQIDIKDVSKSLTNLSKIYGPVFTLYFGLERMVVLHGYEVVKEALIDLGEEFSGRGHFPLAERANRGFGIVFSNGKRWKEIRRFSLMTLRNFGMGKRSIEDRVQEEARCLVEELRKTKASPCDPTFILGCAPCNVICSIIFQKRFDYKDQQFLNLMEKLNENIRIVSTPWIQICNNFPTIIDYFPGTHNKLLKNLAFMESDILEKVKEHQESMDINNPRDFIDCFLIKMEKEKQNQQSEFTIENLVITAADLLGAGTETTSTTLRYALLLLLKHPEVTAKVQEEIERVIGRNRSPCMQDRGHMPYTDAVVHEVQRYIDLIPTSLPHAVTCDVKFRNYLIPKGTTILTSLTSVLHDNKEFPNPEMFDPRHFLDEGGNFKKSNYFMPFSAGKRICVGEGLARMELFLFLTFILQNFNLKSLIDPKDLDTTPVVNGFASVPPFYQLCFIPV
Method in brief: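 P450-Glo CYP2C19 system: enzyme-substrate mix with compound 10 min at room temperature, then NADPH regeneration solution, 1 h at 37C. Proluciferin-to-luciferin conversion detected by luminescence after 20 min with detection reagent; ketoconazole as positive control.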

[7] = molecular target: Cytochrome P450 2C9 (Homo sapiens) (UniProt P11712); test: Cytochrome P450 Family 2 Subfamily C Member 9 (CYP2C9) small molecule antagonists: luciferase reporter qHTS assay (AID 1671198); further: nearly all actives have a fitted effect of over 50% in size; further: potency means the concentration at half of the fitted maximal effect; on activity change, negative = inhibition: series mostly up to about 120 µM
Cytochrome P450 2C9 (Homo sapiens), sequence (P11712 whole entry, looked up): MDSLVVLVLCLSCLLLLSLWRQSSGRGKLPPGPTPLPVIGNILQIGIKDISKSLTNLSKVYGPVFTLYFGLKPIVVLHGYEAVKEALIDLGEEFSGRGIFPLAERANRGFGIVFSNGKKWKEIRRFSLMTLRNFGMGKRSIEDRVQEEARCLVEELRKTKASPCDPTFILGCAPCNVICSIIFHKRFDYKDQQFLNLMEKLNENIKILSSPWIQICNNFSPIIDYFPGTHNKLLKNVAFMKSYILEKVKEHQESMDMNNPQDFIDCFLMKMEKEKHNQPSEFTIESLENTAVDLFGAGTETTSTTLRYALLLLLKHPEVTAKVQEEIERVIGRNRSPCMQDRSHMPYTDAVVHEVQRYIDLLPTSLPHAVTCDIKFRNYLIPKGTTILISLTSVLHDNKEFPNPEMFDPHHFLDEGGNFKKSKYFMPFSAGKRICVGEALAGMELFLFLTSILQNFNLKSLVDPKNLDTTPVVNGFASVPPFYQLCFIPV
Method in brief: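 CYP2C9 activity was measured with a P450-Glo proluciferin substrate. Enzyme–substrate mix was held with compound for 10 min at room temperature, then NADPH regeneration solution was added for 1 h at 37C. Luciferin product was read as luminescence.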

[8] = molecular target: Nuclear receptor subfamily 1 group I member 2 (Homo sapiens) (UniProt O75469); test: CYP3A4 induction through human pregnane X receptor (PXR) by small molecules, qHTS assay (AID 1346984); further: nearly all actives have a fitted effect of over 40% in size
Method in brief: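 Luminescence readout: luciferase signal after One-Glo (30 min, room temperature), following 3 h at 37C with 3uM final Luciferin-IPA P450 substrate. Cells were DPX-2 (HepG2, PXR/CYP3A4-luc co-transfected) dosed for 24 h.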

[9] = molecular target: Nuclear receptor subfamily 1 group I member 2 (Rattus norvegicus) (UniProt Q9R1A7); test: Rat pregnane X receptor (rPXR) activation by small molecules, qHTS assay (AID 1346983); details: rPXR luciferase reporter cells, One-Glo luminescence, 24 h; max activation: active compounds read high; further: nearly all actives have a fitted effect of over 20% in size
Nuclear receptor subfamily 1 group I member 2 (Rattus norvegicus), sequence (Q9R1A7 whole entry, looked up): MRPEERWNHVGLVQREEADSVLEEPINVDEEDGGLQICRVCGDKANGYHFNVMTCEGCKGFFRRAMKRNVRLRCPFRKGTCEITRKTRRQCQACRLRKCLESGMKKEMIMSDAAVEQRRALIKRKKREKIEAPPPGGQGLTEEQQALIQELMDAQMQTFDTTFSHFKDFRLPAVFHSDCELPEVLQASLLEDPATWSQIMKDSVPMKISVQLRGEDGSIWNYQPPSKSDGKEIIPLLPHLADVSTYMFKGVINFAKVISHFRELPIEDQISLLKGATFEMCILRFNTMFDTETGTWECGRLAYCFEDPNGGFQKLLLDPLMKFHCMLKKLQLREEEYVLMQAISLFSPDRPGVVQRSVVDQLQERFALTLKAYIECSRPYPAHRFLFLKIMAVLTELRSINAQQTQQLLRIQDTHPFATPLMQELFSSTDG
Method in brief: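 Cell-based rPXR luciferase reporter assay, 2,000 cells per well, rested 5hr at 37 C before compound addition in DMSO, then 24 hr at 37 C. One-Glo reagent was added and luminescence read after 30 min at room temperature.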
On the % scale 0 is the no-effect control and ±100 the full control effect.

Clc1nc2ccccc2s1
inactive: Potency [1] | Potency [2] | Potency [3] | Potency [4] | Potency [5] | Potency [6] | Potency [7]

Cc1nc(Nc2ncc(C(=O)Nc3c(C)cccc3Cl)s2)cc(N2CCN(CCO)CC2)n1
active: Potency [1] 13.3 µM | Potency [3] 18.8 µM | Potency [4] 1.06 µM
inactive: Potency [2] | Potency [8] | Potency [5]

CCCC(O)C(O)CO (stereo not drawn)
inactive: Potency [1] | Potency [2] | Potency [3] | Potency [4] | Potency [5] | Potency [6] | Potency [7]

CCCCCCCCC(C)=O
inactive: Potency [1] | Potency [2] | Potency [3] | Potency [4] | Potency [5] | Potency [6] | Potency [7]

CN1[C@@H]2CC[C@H]1CC(OC(=O)C(CO)c1ccccc1)C2 (stereo partly drawn)
inactive: Potency [1] | Potency [2] | Potency [3] | max activation [9] -0.936%

CC(C)(C)c1n[nH]c(=O)n(N)c1=O
inactive: Potency [1] | Potency [2] | Potency [3] | Potency [4] | Potency [5] | Potency [6] | Potency [7]

C=CC(=O)OCCC#N
inactive: Potency [2] | Potency [3] | Potency [4] | Potency [5] | Potency [6] | Potency [7]
active: Potency [1] 61.5 µM

C=CC(=O)OCC(O)COc1ccccc1 (stereo not drawn)
inactive: Potency [2] | Potency [4] | Potency [5]
active: Potency [1] 61.1 µM | Potency [6] 35.6 µM

C/C=C/C(=O)Oc1c(CCCCCC(C)C)cc([N+](=O)[O-])cc1[N+](=O)[O-]
inactive: Potency [5]
active: Potency [1] 15.4 µM | Potency [2] 48.6 µM | Potency [3] 27.3 µM | Potency [4] 21.7 µM | Potency [6] 35.6 µM | Potency [7] 2.52 µM

COC(=O)[C@]1(C)CCC[C@@]2(C)[C@H]1CC=C1C=C(C(C)C)CC[C@@H]12
inactive: Potency [1] | Potency [2] | Potency [3]
active: Potency [4] 17.2 µM | Potency [6] 28.3 µM | Potency [7] 31.7 µM

COc1cc(C(=O)NS(=O)(=O)c2ccccc2C)ccc1Cc1cn(C)c2ccc(NC(=O)OC3CCCC3)cc12
active: Potency [7] 15.5 µM
inactive: Potency [1] | Potency [2] | Potency [3] | max activation [9] -0.0293% | Potency [5] | Potency [6]

C(=C/c1ccccc1)/c1ccccc1
inactive: Potency [1] | Potency [2] | Potency [3] | Potency [4] | Potency [5] | Potency [6] | Potency [7]

CC(C)(C)c1cc(CCC(=O)NCCCCCCNC(=O)CCc2cc(C(C)(C)C)c(O)c(C(C)(C)C)c2)cc(C(C)(C)C)c1O
active: Potency [7] 1.42 µM
inactive: Potency [1] | Potency [2] | Potency [3] | Potency [4] | Potency [5]

Cc1cc(=O)[nH]c(=O)[nH]1
inactive: Potency [1] | Potency [2] | Potency [3] | Potency [4] | Potency [5] | Potency [6] | Potency [7]

CCCCCCC(C)OC(=O)COc1nc(F)c(Cl)c(N)c1Cl (stereo not drawn)
inactive: Potency [1] | Potency [2] | Potency [3] | Potency [4]
active: Potency [6] 4.48 µM | Potency [7] 17.8 µM

Cc1cccc(Br)c1
active: Potency [6] 35.8 µM | Potency [7] 40.1 µM
inactive: Potency [1] | Potency [2] | Potency [3] | Potency [5]

COC(=O)CC(C)CCC=C(C)C (stereo not drawn)
inactive: Potency [1] | Potency [2] | Potency [3] | Potency [4] | Potency [5] | Potency [6] | Potency [7]

CCCCN(C)C
inactive: Potency [1] | Potency [2] | Potency [3] | Potency [4] | Potency [5] | Potency [6] | Potency [7]

CCCC(CC)CCCCCCCN (stereo not drawn)
active: Potency [5] 0.817 µM | Potency [6] 0.365 µM | Potency [7] 25.8 µM
inactive: Potency [1] | Potency [2] | Potency [3]

O=C=NCc1cccc(CN=C=O)c1
active: Potency [7] 6.74 µM
inactive: activity change, negative = cytotoxicity [1] 0.691% [at 19 µM] | caspase-3/7 activation [2] -0.138% [at 19 µM] | activity change, negative = cytotoxicity [3] 9.74% [at 19 µM] | activation [4] 2.53% [at 19 µM] | activity change, negative = inhibition [5] -24.5% [at 23.6 µM]
